Rows were chosen to be rich in hits. Some 7.4% of all compounds tested hit in one or more screens of this group.
NIH3T3 tox: cytotoxic compounds in NIH 3T3 cells; NIH 3T3 viability, CellTiter-Glo ATP luminescence, 48-72 h; Potency, µM (titrated, usually from 96.7 µM), inactives show at the highest dose activity change, negative = cytotoxicity, usual class: inhibitors; hit rate 4.3% among 94,000; AID 1345082; further: nearly all actives have a fitted effect of over 55% in size
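Cytotoxicity is measured as loss of cellular ATP: NIH 3T3 cells (400/well) are exposed to compound for 48 or 72 hr at 37 °C, then CellTiter-Glo luminescence is imaged after 10 min at room temperature.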
HEK cytotox: HEK 293 cell cytotoxicity; HEK 293 viability, ATP luminescence (CellTiter-Glo), 48-72 h; Potency, µM (series often up to 115 µM), for inactives: top-dose activity change, negative = cytotoxicity, most hits filed as inhibitors; hit rate 6.6% among 94,000; further: nearly all actives have a fitted effect of over 60% in size
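HEK 293 seeded at 250 cells/well receive compound via pintool. After 48 or 72 hr at 37 degree Celsius, 5% CO2 and 95% humidity, CellTiter-Glo is dispensed and luminescence read following 10 min at room temperature.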
SNCA viab count: counter-screen for SNCA expression inhibitors: cell viability; HEK-293-SNCA-luc viability, GF-AFC fluorescence, 24 h; Potency, µM (highest dose often 57.1 µM), for the others: at the highest dose activity change, negative = cytotoxicity, usual class: cytotoxic; hit rate 0.12% among 150,000; AID 1671193;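 further: 0% = DMSO-treated cells and -100% = medium-only wells without cells; nearly all actives have a fitted effect of over 30% in size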
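Cytotoxicity counterscreen: after 24 h compound treatment of genome-edited SNCA-luciferase HEK-293 cells, live-cell protease substrate GF-AFC read by fluorescence after 30 min; activity scaled between DMSO (0%) and medium-only (-100%), curves Hill-fitted.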
hNpr1 antagonist: human Npr1 receptor antagonism; hit rate 1.6% among 76,000; HEK293 hNpr1 GloSensor cGMP, ANP-stimulated luminescence; Potency, µM (highest dose often 46.3 µM), for the others: top-dose activity change, negative = inhibition, actives largely listed as inhibitors; calls by dose curve; further: nearly all actives have a fitted effect of over 60% in size
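HEK293 cells stably expressing human Npr1 and cGMP GloSensor pGS-40F, loaded 2 h with 2% GloSensor reagent, given compound 30 min at room temperature. Luminescence read before and 20 min after 0.1 nM hNppA.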
Luciferase inh: blocks purified firefly luciferase enzyme activity; Potency, µM (highest dose often 115 µM), most hits filed as inhibitors; AID 1347043; P08659; purified P. pyralis luciferase, luminescence, biochemical; hit rate 2.5% among 76,000; further: nearly all actives have a fitted effect of over 65% in size
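Purified 10nM P. pyralis luciferase with 10uM D-luciferin and 10uM ATP in 50mM Tris acetate pH 7.5, 10mM Mg acetate, 0.01% Tween-20, 0.05% BSA. qHTS titration; luminescence read by CCD imager.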
SNCA expr inhib: reduces expression of the alpha-synuclein gene | hit rate 0.17% among 140,000 | HEK-293 SNCA-luciferase knock-in, luminescence, 24 h | Potency, µM (top dose mostly 57.2 µM), for inactives: top-dose activity change, negative = inhibition, hits mostly inhibitors;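 further: plate controls were DMSO cells for no effect and cell-free wells for full effect; nearly all actives have a fitted effect of over 45% in size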
The depositor's hits bear a star; [ ] = dose if it differs, or a comment. Unless noted, the call rests on the fitted dose curve; in most records, active means well fitted curve in the direction sought with a large enough effect; inconclusive means small, poorly fitted or top-dose-only effect, or another doubt; inactive means no such curve, though single readings can be large; an effect the other way counts as inactive or inconclusive. Unless noted, on the % scale 0 is the no-effect control and ±100 the full control effect; potency means the concentration at half of the fitted maximal effect.

Screening Cc1ccc(-c2nnc3ccc(NCc4cccs4)nn23)nc1 returned NIH3T3 tox inconclusive, HEK cytotox 100µM*, SNCA viab count -3%[87.6 µM], hNpr1 antagonist -12%[70.6 µM], Luciferase inh inactive and SNCA expr inhib 36%[87.6 µM].
Screening CO[C@H]1C(=O)N(C2CCN(C(=O)Nc3ccc4c(c3)OCCO4)CC2)[C@H]1c1ccncc1 returned NIH3T3 tox -12%, HEK cytotox -1%, SNCA viab count -3% and SNCA expr inhib 14%.
`COCc1ccc(CN2CCC(Oc3ccc(C(=O)NC4CCCC4)cc3Cl)CC2)o1` gave NIH3T3 tox inconclusive, HEK cytotox 35µM*, SNCA viab count -17%, hNpr1 antagonist -17%, Luciferase inh inactive and SNCA expr inhib -11%.
`Cc1cccc(-c2ccc(CN)cc2)c1` gave NIH3T3 tox 32µM*, HEK cytotox 63µM*, SNCA viab count 5%[87.6 µM] and SNCA expr inhib 27%[87.6 µM].
Screening COCC(=O)NC1CCN(c2nccc(Nc3ccc(OC)cc3)n2)CC1 returned NIH3T3 tox inconclusive, HEK cytotox inconclusive, SNCA viab count inconclusive and SNCA expr inhib 11%.
COCCn1ccc2c(C3=CCOCC3)nc(-c3cccc(NC(C)=O)c3)cc21 was read as NIH3T3 tox inconclusive, HEK cytotox inconclusive, SNCA viab count 0%[87.6 µM], hNpr1 antagonist -5%[70.6 µM], Luciferase inh inactive and SNCA expr inhib 3%[87.6 µM].
Screening CN(C)c1ccc(-c2ccnc(N[C@H]3CO[C@H]4[C@@H]3OC[C@H]4OC(=O)NCc3ccccc3)n2)cc1 returned NIH3T3 tox -20%, HEK cytotox inconclusive, SNCA viab count -6%, hNpr1 antagonist -4%, Luciferase inh inactive and SNCA expr inhib -22%.
COc1ccc(Cl)cc1C(=O)N1CCN(c2cc(-c3cccs3)[nH]n2)CC1 was read as NIH3T3 tox inconclusive, HEK cytotox inconclusive, SNCA viab count -11%, hNpr1 antagonist inconclusive, Luciferase inh inactive and SNCA expr inhib -22%.
`COc1ccc(C(=O)NC2CCN(c3ccnc4ccnn34)CC2)cc1` gave NIH3T3 tox -13%, HEK cytotox -12%, SNCA viab count -28% and SNCA expr inhib -14%.
Screening C1=C/COCc2cc(ccc2OCCN2CCCC2)Nc2nccc(n2)-c2cccc(c2)COC/1 returned SNCA viab count 9.5µM*.
`Cc1nn2c(c1-c1ccccc1-c1ccccc1)N(C(=O)COc1ccccc1)CCC2` gave NIH3T3 tox inconclusive, HEK cytotox inconclusive, SNCA viab count -9%[87.6 µM], hNpr1 antagonist -26%[70.6 µM], Luciferase inh inactive and SNCA expr inhib -24%[87.6 µM].
Screening O=C1COCC2(CN(c3ccccc3)C2)CN1c1ccc(OC(F)(F)F)cc1 returned NIH3T3 tox 89µM*, HEK cytotox 89µM*, SNCA viab count -2%[87.6 µM], hNpr1 antagonist -11%[70.6 µM], Luciferase inh inactive and SNCA expr inhib 8%[87.6 µM].
Cc1cccc(-n2ncc3c2CCCC3NC(=O)C2(C)CCNCC2)c1C (stereo not given) was read as NIH3T3 tox -25%, HEK cytotox -26%, SNCA viab count 3%, hNpr1 antagonist 4%, Luciferase inh inactive and SNCA expr inhib -16%.
For O=C1NCCCCCN(Cc2cccc(F)c2)[C@H]2CCC[C@@H]12 the results were NIH3T3 tox inconclusive, HEK cytotox inconclusive, SNCA viab count 8%, hNpr1 antagonist -3%, Luciferase inh inactive and SNCA expr inhib 9%.
Screening COCCCn1c(C)cc(C(=O)N2CC(c3noc(COc4ccc(F)cc4)n3)C2)c1C returned NIH3T3 tox inconclusive, HEK cytotox inconclusive, SNCA viab count -25% and SNCA expr inhib -1%.
Screening O=C(NC1CCN(c2cc(-c3ccc(F)cc3)[nH]n2)C1)c1ccc2cc[nH]c2c1 (stereo not given) returned NIH3T3 tox inconclusive, HEK cytotox inconclusive, SNCA viab count -7%, hNpr1 antagonist 3%, Luciferase inh inactive and SNCA expr inhib -27%.

Source: PubChem (National Center for Advancing Translational Sciences (NCATS))
